Screens deposited in PubChem by National Center for Advancing Translational Sciences (NCATS).
Pol kappa inh: inhibitors of human DNA polymerase kappa | Q9UBT6 | purified Pol kappa, fluorescent DNA synthesis assay, 10 min | Potency, µM (highest dose often 107 µM), for the others: at the top dose activity, negative = inhibition, usual class: inhibitors | hit rate 0.53% among 400,000 | AID 588579; further: on the % scale 0 is the no-effect control and ±100 the full control effect
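First, compounds were pin-transferred onto 10 nM Pol kappa. After 15 min at room temperature, substrate was added to 50 nM final. Fluorescence was then measured kinetically at 0 and 10 min.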
Pol beta inh: DNA polymerase beta (human) inhibition | P06746 | hit rate 1.3% among 340,000 | Pol beta primer extension/strand displacement, fluorescence kinetic | AID 485314 | Potency, µM (series often up to 114 µM), inactives show top-dose activity change, negative = inhibition, hits mostly inhibitors; further: on the % scale 0 is the no-effect control and ±100 the full control effect
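Preincubation: enzyme (10 nM) with compound, 15 min, RT. Reaction: substrate added to 50 nM final. Reads: 0 and 10 min. Analysis: normalized, Hill fit.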
FEN1 inh: inhibitors of human flap endonuclease 1. hit rate 0.35% among 390,000. Potency, µM (top dose mostly 114 µM), without a hit: at the highest dose activity change, negative = inhibition, actives largely listed as inhibitors. AID 588795. Recombinant FEN1 flap cleavage, fluorescence, 15 min; further: on the % scale 0 is the no-effect control and ±100 the full control effect; nearly all actives have a fitted effect of over 65% in size
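Steps: FEN1 (10 nM) dispensed; compound added by pin tool; 15 min at room temperature; substrate added to 50 nM final; reads at 0 min and 15 min; data normalized and fitted (four-parameter Hill).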
WRN inhibitor: WRN helicase (human) inhibition | hit rate 0.46% among 360,000 | Q14191 | Potency, µM (highest dose often 114 µM), without a hit: at the highest dose activity change, negative = inhibition, most hits filed as inhibitors | WRN helicase unwinding, fluorescent forked duplex, kinetic | AID 651768; further: on the % scale 0 is the no-effect control and ±100 the full control effect; nearly all actives have a fitted effect of over 55% in size
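WRN at 20 nM final was preincubated with compound for 15 min at room temperature; reaction started with 100 nM forked duplex oligonucleotide carrying fluorophore and quencher plus 2 mM ATP (final). Unwinding followed kinetically by red fluorescence (ex 525/em 598 nm).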
POLI inh: inhibitors of human DNA polymerase iota. Q9UNA4. Potency, µM (series often up to 115 µM), for the others: at the highest dose activity, negative = inhibition, hits mostly inhibitors. AID 588590. hit rate 1% among 390,000. Pol iota fluorescent replication assay, 10 min
Target sequence (Q9UNA4 whole entry, looked up): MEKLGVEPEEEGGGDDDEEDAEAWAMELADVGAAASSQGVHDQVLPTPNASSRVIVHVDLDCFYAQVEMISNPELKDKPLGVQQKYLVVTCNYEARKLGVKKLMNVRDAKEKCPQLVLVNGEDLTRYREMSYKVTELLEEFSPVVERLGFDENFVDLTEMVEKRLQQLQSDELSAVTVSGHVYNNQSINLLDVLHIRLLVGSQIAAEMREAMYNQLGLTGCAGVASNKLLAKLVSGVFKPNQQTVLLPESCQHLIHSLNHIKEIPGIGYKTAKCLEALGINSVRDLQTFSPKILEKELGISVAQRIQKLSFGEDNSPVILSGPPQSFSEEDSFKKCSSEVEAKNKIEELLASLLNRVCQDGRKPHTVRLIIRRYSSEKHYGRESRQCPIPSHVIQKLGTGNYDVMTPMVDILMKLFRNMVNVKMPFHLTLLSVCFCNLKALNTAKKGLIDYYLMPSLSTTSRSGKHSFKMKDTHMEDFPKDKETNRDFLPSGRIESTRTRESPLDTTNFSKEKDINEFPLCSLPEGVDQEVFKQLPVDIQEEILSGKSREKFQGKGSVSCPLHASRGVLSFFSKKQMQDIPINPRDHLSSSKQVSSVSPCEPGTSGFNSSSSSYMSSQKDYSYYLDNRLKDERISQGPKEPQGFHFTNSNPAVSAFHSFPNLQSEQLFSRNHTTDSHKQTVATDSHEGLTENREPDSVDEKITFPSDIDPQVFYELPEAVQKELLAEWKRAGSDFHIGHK
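Fluorescent replication assay read twice, at 0 min and 10 min after adding 50 nM (final) substrate. Enzyme (10 nM) and compounds were first incubated 15 min at room temperature; enzyme-free buffer wells were negative controls.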
Pol eta inh: blocks human DNA polymerase eta activity; Potency, µM (highest dose often 114 µM), for inactives: at the top dose activity change, negative = inhibition, usual class: inhibitors; recombinant Pol eta, fluorescent DNA replication assay; Q9Y253; hit rate 1.2% among 390,000; further: on the % scale 0 is the no-effect control and ±100 the full control effect
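Pol eta (10 nM) was preincubated with compounds for 15 min at room temperature, after which fluorescent replication substrate (50 nM final) was added to start the reaction. Fluorescence was read kinetically at 0 and 10 min.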
An asterisk follows results filed as active; ? = inconclusive; . = no result given; [ ] = another dose, or the depositor's remark. This is a sample that favours compounds with a hit; in the whole collection about 2.4% have one here. The call rests on the fitted dose curve; in most records, active means well fitted curve in the direction sought with a large enough effect; inconclusive means small, poorly fitted or top-dose-only effect, or another doubt; inactive means no such curve, though single readings can be large; an effect the other way counts as inactive or inconclusive. Potency means the concentration at half of the fitted maximal effect.

SMILES | Pol kappa inh | Pol beta inh | FEN1 inh | WRN inhibitor | POLI inh | Pol eta inh
CN(C)c1ccc(/C=C/c2cccc3cc4ccccc4nc23)cc1 | -14.6% | . | 79.4µM* | . | -9.9% | .
CC(=O)NCc1ccc(C(=O)CSc2nnc(-c3ccncc3)n2Cc2ccccc2)o1 | 79.4µM* | 20µM* | -6.4% | ? | 22.4µM* | 20µM*
COc1ccc(C(=O)NCCN(C)C)c2nc3ccccc3cc12 | ? | . | 14.1µM* | 40.4% | 79.4µM* | ?
COc1cccc(-c2nc(SCC(=O)Nc3nc(-c4ccccc4)c(C)s3)[nH]c(=O)c2C#N)c1 | -9.0% | ? | 0.4% | -34.4% | ? | 79.4µM*
Cc1cc(NS(=O)(=O)c2ccc(NC(=O)c3c(F)c(F)c(F)c(F)c3F)cc2)nc(C)n1 | -10.3% | ? | -3.3% | ? | -0.7% | -5.2%
CN(C)c1ccc(/C=C2\C(=O)/C(=C\c3ccc(N(C)C)cc3)c3ccccc32)cc1 | -10.9% | . | 4.2% | . | 6.0% | .
CCOC(=O)Cc1csc(NC(=O)CSc2nc(-c3ccccc3)c(C#N)c(=O)[nH]2)n1 | 3.0% | 14.1% | -1.7% | -4.3% | -9.3% | -7.1%
C=C[C@H](CC(C)C)N(Cc1ccccc1)S(=O)(=O)N(Cc1ccccc1)[C@H](C=C)CC(C)C | -21.1% | . | 2.1% | . | 22.2% | .
Cc1cccc2c(=O)[nH]c3c(-c4nc(-c5ccc(Cl)cc5)cs4)c(O)cn3c12 | -14.7% | . | -6.0% | . | ? | .
O=C(O)CCC(=O)N1CCc2cc(S(=O)(=O)N3CCN(c4ccc(F)cc4)CC3)ccc21 | -7.7% | 22.4µM* | 1.5% | 2.3% | ? | -3.8%
C#Cc1ccc([C@H]2C=C(C(=O)OCC=C)O[C@@H](OCc3ccc(CO)cc3)C2)cc1 | ? | . | ? | -15.2% | ? | 28.2µM*
Cc1ccc([N+](=O)[O-])cc1-c1ccc(/C=C(\C#N)c2[nH]nc(N)c2C#N)o1 | ? | 6.31µM* | ? | ? | 56.2µM* | ?
Cc1ccc(/C=C/C(=O)N2CCC(c3nc4ccccc4o3)CC2)cc1 | -18.3% | 7.3% | 0.6% | . | 32.9% | -6.8%
O=C(Nc1ccncc1)Nc1cccc(Cl)c1 | 5.4% | 24.4% | 15.3% | 4.8% | 4.6% | 10.3%
COc1cccc2c1Oc1ncccc1N(c1ccc(C(=O)NCc3cccc(C)c3)s1)C2 | ? | 26.5% | -15.1% | . | 89.1µM* | -13.0%
Cn1c(=O)[nH]c(=O)c2c1nc1n2CCN1c1ccccc1 | ? | 7.5% | -0.3% | . | 79.4µM* | -2.3%
CN(C)c1ccc(/C=C/c2ccnc3ccc(N)cc23)cc1 | -2.4% | . | -32.5% | . | 14.5% | .
CC(=O)c1ccc(NC(=O)Cn2c3ncccc3c(=O)n2-c2ccc(C)cc2)cc1 | -14.5% | 16.2% | 12.6% | . | -13.4% | -15.4%
CC(C)OC(=O)c1cc(-c2ccc(C=O)o2)ccc1Cl | -8.2% | 20µM* | -9.3% | -9.4% | 6.5% | ?
O=C(O)/C(=C\c1ccco1)NC(=O)c1cccc2ccccc12 | 50.1µM* | -1.3% | -23.9% | -15.5% | ? | 50.1µM*
CSCC[C@H](N)C(=O)N[C@@H](C)C(=O)NCC(=O)N[C@@H](CCCN=C(N)N)C(=O)N[C@@H](CO)C(=O)NCC(=O)N[C@@H](CC(=O)O)C(=O)N[C@@H](CO)C(=O)N[C@@H](CC(=O)O)C(=O)N[C@@H](CCC(=O)O)C(=O)N[C@@H](CC(=O)O)C(=O)N[C@@H](CC(C)C)C(=O)N[C@@H](CC(C)C)C(=O)N[C@@H](CCCCN)C(=O)N[C@@H](C)C(=O)N[C@H](C(=O)O)C(C)C | 10.9%[60.1 µM] | . | . | . | . | .
COc1ccc(C)cc1S(=O)(=O)Nc1cccc(-c2ccc(N3CCCC3)nn2)c1 | -9.3%[60.1 µM] | -4.5% | 3.2% | . | 37.2% | -19.9%
O=C(NCc1ccc(Cl)cc1)NC1COc2ccccc2C1 (configuration not stated) | -2.0%[60.1 µM] | -6.3% | -10.5% | . | -15.7% | 2.3%
C=CCOC(=O)C(=O)/C=C/c1ccc2c(c1)Cc1ccccc1-2 | -5.7% | 8.2% | -7.1% | -22.2% | 12.6µM* | 3.2%
CC(=O)NCCn1c(SCC(=O)NCCC(C)C)nc2ccccc2c1=O | 22.4µM* | 20.2% | -1.4% | -9.2% | -9.1% | -12.0%
SMILES | Pol kappa inh | Pol beta inh | FEN1 inh | WRN inhibitor | POLI inh | Pol eta inh
COc1ccc(NC(=S)NC(NC(=O)CCl)C(Cl)(Cl)Cl)c([N+](=O)[O-])c1 (configuration not stated) | -15.2% | -7.0% | -29.1% | 6.0% | ? | 50.1µM*
O=C1C=C(N2CCOCC2)c2cccc3cccc1c23 | . | . | . | -20.9% | . | -10.7%
Oc1cc(Nc2ccccc2)cc2cccnc12 | -27.5% | . | 0.1% | . | 21.0% | -3.8%
C[C@@H]1C[C@H](OC(=O)[C@@H](O)c2ccccc2)CC(C)(C)N1C | -6.2%[12 µM] | . | . | . | . | .
CN(C)Cc1c(O)ccc2c(=O)c(-c3ccc(Cl)cc3)coc12 | -13.1% | -1.9% | 1.2% | -18.6% | 92.0% | -20.7%
Cn1c(SCC(=O)NCc2ccco2)nnc1-c1ccccc1 | -21.6% | 2.7% | -0.7% | 6.5% | -12.7% | 9.2%
CCN(CC)CCn1c2ccccc2c2nc3ccccc3nc21 | ? | ? | 25.1µM* | 1.9%[11.6 µM] | ? | -15.6%
COc1cc2c(C(=O)N3CCN(c4cccc(C)c4)C(C)C3)cn(CC(C)C)c(=O)c2cc1OC (configuration not stated) | -4.8% | -20.5% | 3.0% | . | 14.6% | -13.9%
O=C(O)c1ccc(N=Cc2c(O)ccc3ccccc23)cc1 | -12.5% | 57.4% | -10.7% | -2.4%[11.6 µM] | 12.6µM* | -16.2%
CC1C2(C)OC(=N)C(C#N)(C(C)O2)C1(C#N)C#N (configuration not stated) | 2.6% | -15.5% | -1.6% | 79.4µM* | ? | -6.9%
C=CCN1C=C2C(=O)C(C)(OC(=O)CCC(=O)OC)C(=O)C=C2C=C1C1CC1 (configuration not stated) | -5.0% | -14.8% | 5.5% | -1.8% | 85.1% | -3.6%
CCn1c(C)cc(/C=C2\NC(=O)N(CC(=O)Nc3ccc(F)cc3)C2=O)c1C | -6.3% | 1.4% | -1.9% | -2.6% | 62.2% | -22.2%
CCOC(=O)C1CCN(S(=O)(=O)c2ccc3c(c2)CC(=O)N3C)CC1 | -11.8% | -3.5% | -5.1% | 5.2% | 14.1µM* | ?
Oc1ccc(-c2csc(-c3ccccc3)n2)cc1O | -32.6% | 7.94µM* | -16.0% | ? | 70.8µM* | -19.8%
Cc1ccc(SCc2cc(=O)n3ccsc3n2)c(C)c1 | . | 28.2µM* | . | . | . | .
COc1ccc(-c2ccc3c(N)c(C(=O)c4ccc(OC)c(OC)c4)sc3n2)cc1 | -15.3% | -0.2% | -3.3% | -3.7% | -9.8% | ?
Cc1c(NC(=O)C(C)OC(=O)c2cccnc2Cl)c(=O)n(-c2ccccc2)n1C (configuration not stated) | 5.1% | . | 0.1% | 2.9% | 79.4µM* | -9.2%
Cc1ccc(S(=O)(=O)c2cn(CC(=O)Nc3ccc4c(c3)OCO4)c3ccc(F)cc3c2=O)cc1 | -3.5% | 13.6% | -1.2% | . | 33.6% | -9.2%
CCOC(=O)C1=C(COc2ccccc2)NC(=O)NC1c1cccc([N+](=O)[O-])c1 (configuration not stated) | -5.4% | 3.5% | -22.7% | -13.3%[11.6 µM] | 39.8µM* | 6.4%
